# Data taken from PubChem BioAssay.
# The source made the active and inactive calls.
# How the values were obtained:
# [1] = system: PRMT1 (protein arginine N-methyltransferase 1); assay: PRMT1 binders on small-molecule microarrays, primary screen, biochemical, small-molecule microarray, 635 nm fluorescence (AID 1088); settings: small-molecule microarray binding, higher = more signal;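 note: binding of Prmt1 protein to compounds spotted on small-molecule microarray slides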
# [2] = yeast growth modulation, basal conditions, primary screen, YJM789 clinical isolate, OD600, 24 h (AID 1089);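 note: growth of clinical yeast isolate S. cerevisiae YJM 789 seeded 1000 cells per well; test concentration not given here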; settings: S. cerevisiae YJM789 growth, higher = more signal, called active from +8 up or from −8 down
# [3] = fission yeast growth modulation, primary screen, strain 972, OD600, 24 h, no modulator (AID 1090);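 note: basal condition with compound alone and no growth modifier present; test concentration not given here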; settings: S. pombe 972 growth, higher = more signal, called active from +8 up or from −8 down
# [4] = S. cerevisiae growth modulation with rapamycin, primary screen, strain BY4716, OD600, 96 h (AID 1091); settings: higher = more signal, called active from +8 up or from −8 down; note: test concentration not given here
# [5] = target: Torsin-1A-interacting protein 2 (Homo sapiens) (UniProt Q8NFQ8); assay: LULL1 binders on small-molecule microarray, primary screen, cell lysate, human LULL1 lysate, 635/667 nm fluorescence (AID 1092); settings: hLULL1 lysate binding, 635 nm fluorescence, higher = more signal;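 note: probe is lysate of COS7 cells overexpressing human LULL1; score merges per-feature 667 nm fluorescence with signal-to-noise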
# Torsin-1A-interacting protein 2 (Homo sapiens), sequence (Q8NFQ8 whole entry, looked up): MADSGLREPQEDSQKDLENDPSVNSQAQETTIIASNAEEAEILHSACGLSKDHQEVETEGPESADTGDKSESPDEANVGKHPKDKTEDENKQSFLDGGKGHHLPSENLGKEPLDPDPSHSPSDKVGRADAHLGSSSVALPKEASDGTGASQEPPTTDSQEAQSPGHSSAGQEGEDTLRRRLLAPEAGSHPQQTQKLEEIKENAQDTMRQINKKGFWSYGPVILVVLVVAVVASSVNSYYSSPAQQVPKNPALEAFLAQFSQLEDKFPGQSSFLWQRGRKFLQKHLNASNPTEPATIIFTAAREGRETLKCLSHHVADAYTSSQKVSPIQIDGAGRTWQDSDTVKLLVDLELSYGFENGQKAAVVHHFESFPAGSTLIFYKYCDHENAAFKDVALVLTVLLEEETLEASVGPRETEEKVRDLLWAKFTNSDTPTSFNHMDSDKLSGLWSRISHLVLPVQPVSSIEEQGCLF
# [6] = E. coli growth modulation, two-sided OD650, primary screen, E. coli filamentation project, strain DRC41, 24 h (AID 1093); settings: OD650, 24 h, higher = more signal, called active from +8 up or from −8 down;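 note: MC1000 strain lacking acrAB efflux and sulA so SOS filamentation is blocked; test concentration not given here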
# [7] = small-molecule microarray binders of probe aLefty2, primary screen, biochemical, biotinylated probe, 635/667 nm fluorescence (AID 1094); settings: higher = more signal;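 note: score merges spot fluorescence near 667 nm with spot signal-to-noise ratio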
# [8] = system: Noggin (protein binding on small-molecule microarray); assay: Noggin binders on small-molecule microarray, primary screen, biochemical, 635/667 nm fluorescence (AID 1095); settings: 635 nm fluorescence, higher = more signal;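 note: score merges 667 nm feature fluorescence with signal to noise over triplicate slides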
# [9] = target: Neurogenic locus notch homolog protein 3 (Homo sapiens) (UniProt Q9UM47); assay: NOTCH3 binders on small-molecule microarray, primary screen, biochemical, 635/667 nm fluorescence (AID 1096); settings: NOTCH3 binding, 635 nm fluorescence, higher = more signal
# Neurogenic locus notch homolog protein 3 (Homo sapiens), sequence (Q9UM47 whole entry, looked up): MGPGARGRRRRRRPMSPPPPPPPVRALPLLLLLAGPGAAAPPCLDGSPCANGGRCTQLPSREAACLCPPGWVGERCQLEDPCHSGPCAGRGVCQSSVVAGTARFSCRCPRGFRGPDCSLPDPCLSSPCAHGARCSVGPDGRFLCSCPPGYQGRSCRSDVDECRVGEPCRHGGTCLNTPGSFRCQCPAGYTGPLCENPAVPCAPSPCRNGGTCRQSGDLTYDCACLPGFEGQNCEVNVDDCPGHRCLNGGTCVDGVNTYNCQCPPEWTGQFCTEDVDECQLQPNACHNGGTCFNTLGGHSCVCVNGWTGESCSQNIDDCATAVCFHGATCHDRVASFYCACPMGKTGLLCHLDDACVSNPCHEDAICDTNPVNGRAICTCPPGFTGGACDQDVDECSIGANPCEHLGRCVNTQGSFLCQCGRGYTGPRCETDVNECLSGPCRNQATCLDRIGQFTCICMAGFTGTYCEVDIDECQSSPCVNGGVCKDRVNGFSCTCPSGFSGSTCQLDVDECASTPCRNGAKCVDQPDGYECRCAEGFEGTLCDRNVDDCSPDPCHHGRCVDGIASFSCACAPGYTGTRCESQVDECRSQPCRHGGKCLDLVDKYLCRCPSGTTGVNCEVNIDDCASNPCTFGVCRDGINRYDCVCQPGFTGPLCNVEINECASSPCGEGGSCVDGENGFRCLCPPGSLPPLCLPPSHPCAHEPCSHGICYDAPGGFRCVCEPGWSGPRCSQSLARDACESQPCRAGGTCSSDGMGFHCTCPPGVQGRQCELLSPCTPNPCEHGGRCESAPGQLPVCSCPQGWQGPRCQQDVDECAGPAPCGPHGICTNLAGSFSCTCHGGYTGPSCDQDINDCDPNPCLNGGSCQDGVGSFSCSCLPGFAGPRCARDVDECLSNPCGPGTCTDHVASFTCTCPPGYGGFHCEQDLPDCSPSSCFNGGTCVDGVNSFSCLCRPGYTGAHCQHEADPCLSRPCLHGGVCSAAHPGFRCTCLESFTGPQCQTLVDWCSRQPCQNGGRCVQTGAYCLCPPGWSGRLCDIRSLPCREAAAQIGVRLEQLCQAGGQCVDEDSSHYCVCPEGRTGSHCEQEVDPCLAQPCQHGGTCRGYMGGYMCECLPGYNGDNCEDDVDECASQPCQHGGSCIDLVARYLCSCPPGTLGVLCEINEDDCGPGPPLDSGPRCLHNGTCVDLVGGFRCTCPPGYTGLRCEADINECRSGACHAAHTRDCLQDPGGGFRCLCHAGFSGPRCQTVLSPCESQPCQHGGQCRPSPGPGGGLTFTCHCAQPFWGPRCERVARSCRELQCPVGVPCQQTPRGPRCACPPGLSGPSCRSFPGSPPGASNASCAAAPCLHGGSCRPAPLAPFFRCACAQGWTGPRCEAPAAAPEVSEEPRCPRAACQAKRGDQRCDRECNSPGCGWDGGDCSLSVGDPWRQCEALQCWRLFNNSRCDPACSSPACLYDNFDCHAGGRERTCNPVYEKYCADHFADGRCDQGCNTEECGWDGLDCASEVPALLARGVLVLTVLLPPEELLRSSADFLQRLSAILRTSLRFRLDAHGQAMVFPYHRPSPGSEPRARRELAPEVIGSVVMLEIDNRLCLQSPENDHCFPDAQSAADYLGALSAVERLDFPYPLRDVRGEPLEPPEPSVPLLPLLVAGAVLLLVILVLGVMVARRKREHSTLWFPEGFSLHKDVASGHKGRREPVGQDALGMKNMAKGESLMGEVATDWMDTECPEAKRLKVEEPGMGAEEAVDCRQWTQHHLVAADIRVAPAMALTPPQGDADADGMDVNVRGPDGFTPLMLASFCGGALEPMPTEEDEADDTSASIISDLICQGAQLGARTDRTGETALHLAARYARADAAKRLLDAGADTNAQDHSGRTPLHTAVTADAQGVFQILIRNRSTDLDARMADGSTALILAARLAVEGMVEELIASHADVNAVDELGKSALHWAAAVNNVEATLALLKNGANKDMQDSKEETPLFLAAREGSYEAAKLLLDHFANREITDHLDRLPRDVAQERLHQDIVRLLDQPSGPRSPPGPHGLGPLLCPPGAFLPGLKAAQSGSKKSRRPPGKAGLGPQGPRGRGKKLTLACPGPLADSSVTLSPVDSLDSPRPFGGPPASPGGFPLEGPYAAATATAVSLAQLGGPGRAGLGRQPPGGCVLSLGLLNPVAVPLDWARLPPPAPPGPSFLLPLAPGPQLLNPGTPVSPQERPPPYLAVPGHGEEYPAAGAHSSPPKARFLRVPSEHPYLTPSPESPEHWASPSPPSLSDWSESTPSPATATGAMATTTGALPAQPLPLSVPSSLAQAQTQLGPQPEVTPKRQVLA
# [10] = small-molecule microarray binders of probe aEGFR, primary screen, biochemical, biotinylated probe, 635/667 nm fluorescence (AID 1097); settings: higher = more signal;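 note: probe is a biotinylated anti-EGFR antibody binding compounds printed on slides; score combines fluorescence near 667 nm and signal to noise of each spot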
# [11] = system: Plasmodium falciparum Sir2 (PF13_0152, Sir2A); assay: pfSir2 binders on small-molecule microarrays, primary screen, biochemical, small-molecule microarray, 635 nm fluorescence (AID 1098); settings: small-molecule microarray binding, fluorescence 635 nm; higher = more signal;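 note: score merges spot fluorescence intensity with its signal-to-noise ratio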
# [12] = small-molecule microarray binders of probe aDKK1, primary screen, biochemical, biotinylated probe, 635/667 nm fluorescence (AID 1099); settings: higher = more signal;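 note: score merges 667nm spot fluorescence with signal to noise across triplicate slides; reference of the scale not given here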
# [13] = small-molecule microarray binders of probe aCHRDL2, primary screen, biochemical, biotinylated probe, 635/667 nm fluorescence (AID 1100); settings: higher = more signal
# [14] = splicing luciferase reporter signal modulators, primary screen, spliceosome inhibition project, cell-based, HEK293, splice +/- reporter (AID 1101); settings: luminescence, 24 h, higher = more signal, called active from +8 up or from −8 down;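 note: HEK293 cells carrying a splicing-competent luciferase reporter gene; test concentration not given here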
# [15] = target: Fibroblast growth factor 10 (Homo sapiens) (UniProt O15520); assay: FGF10 binders on small-molecule microarrays, primary screen, biochemical, small-molecule microarray, 635 nm fluorescence (AID 1102); settings: FGF10 binding, fluorescence 635 nm, higher = more signal
# Fibroblast growth factor 10 (Homo sapiens), sequence (O15520 whole entry, looked up): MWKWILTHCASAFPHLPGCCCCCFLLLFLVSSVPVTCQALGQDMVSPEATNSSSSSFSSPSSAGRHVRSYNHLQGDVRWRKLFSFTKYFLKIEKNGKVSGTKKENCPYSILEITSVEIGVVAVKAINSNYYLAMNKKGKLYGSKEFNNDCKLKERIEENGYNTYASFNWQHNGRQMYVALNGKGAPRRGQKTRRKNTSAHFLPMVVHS
# [16] = system: glycogen synthase kinase-3 (GSK3A per assay name; protocol says GSK3B); assay: GSK3 binders on small-molecule microarrays, primary screen, biochemical, small-molecule microarray, 635 nm fluorescence, GSK3A (AID 1103); settings: small-molecule microarray binding, fluorescence 635 nm; higher = more signal; note: the record names both GSK3A and GSK3B
# [17] = target: Epidermal growth factor receptor (Homo sapiens) (UniProt P00533); assay: EGFR binders on small-molecule microarrays, primary screen, biochemical, small-molecule microarray, 635 nm fluorescence (AID 1104); settings: EGFR binding, higher = more signal;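 note: score merges 667 nm emission intensity with spot signal to noise over triplicate slides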
# Epidermal growth factor receptor (Homo sapiens), sequence (P00533 whole entry, looked up): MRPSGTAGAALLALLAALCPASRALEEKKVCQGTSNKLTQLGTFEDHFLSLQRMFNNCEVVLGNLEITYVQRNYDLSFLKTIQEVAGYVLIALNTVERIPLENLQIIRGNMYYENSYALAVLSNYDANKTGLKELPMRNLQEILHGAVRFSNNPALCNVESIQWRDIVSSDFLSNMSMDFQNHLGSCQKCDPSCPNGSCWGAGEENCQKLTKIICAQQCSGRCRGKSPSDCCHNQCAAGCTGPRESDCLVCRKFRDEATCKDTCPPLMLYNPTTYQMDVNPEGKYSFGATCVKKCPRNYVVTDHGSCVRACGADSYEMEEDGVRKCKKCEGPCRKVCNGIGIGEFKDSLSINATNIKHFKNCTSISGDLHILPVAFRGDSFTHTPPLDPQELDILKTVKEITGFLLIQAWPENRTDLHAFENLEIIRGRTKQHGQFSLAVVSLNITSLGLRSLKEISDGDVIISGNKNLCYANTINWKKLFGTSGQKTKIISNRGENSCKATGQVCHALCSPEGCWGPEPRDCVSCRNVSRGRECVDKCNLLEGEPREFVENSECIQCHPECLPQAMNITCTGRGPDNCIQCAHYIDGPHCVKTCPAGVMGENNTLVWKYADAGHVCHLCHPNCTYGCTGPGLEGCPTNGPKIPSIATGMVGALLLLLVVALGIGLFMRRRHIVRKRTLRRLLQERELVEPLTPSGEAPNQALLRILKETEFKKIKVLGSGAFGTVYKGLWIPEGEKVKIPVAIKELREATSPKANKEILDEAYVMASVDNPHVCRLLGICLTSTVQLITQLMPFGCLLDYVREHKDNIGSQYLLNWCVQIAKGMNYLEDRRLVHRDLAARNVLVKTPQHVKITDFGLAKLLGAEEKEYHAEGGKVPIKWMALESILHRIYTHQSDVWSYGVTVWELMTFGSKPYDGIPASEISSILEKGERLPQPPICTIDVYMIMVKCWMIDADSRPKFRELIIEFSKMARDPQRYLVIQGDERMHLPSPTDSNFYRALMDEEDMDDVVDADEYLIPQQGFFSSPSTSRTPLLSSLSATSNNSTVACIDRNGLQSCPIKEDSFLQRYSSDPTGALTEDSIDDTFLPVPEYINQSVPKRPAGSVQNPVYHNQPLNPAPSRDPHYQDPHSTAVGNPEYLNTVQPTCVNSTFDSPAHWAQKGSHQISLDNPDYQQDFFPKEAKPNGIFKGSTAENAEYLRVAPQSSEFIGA
# [18] = target: Follistatin-related protein 3 (Homo sapiens) (UniProt O95633); assay: FSTL3 binders on small-molecule microarrays, primary screen, biochemical, small-molecule microarray, 635 nm fluorescence (AID 1105); settings: FSTL3 binding, higher = more signal;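 note: score merges emission near 667 nm and signal to noise per printed spot across three slides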
# Follistatin-related protein 3 (Homo sapiens), sequence (O95633 whole entry, looked up): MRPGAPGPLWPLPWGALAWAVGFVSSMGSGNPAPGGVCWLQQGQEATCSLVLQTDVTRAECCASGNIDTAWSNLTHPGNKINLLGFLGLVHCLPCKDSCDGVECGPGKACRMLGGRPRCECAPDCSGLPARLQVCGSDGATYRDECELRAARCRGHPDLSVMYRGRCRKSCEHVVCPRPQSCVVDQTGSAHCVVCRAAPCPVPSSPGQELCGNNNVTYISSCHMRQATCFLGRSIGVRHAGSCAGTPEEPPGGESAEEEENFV
# [19] = target: Dickkopf-related protein 1 (Homo sapiens) (UniProt O94907); assay: DKK1 binders on small-molecule microarrays, primary screen, biochemical, small-molecule microarray, 635 nm fluorescence scan (AID 1106); settings: DKK1 binding, higher = more signal;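 note: score merges emission near 667 nm with signal to noise over three replicate slides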
# Dickkopf-related protein 1 (Homo sapiens), sequence (O94907 whole entry, looked up): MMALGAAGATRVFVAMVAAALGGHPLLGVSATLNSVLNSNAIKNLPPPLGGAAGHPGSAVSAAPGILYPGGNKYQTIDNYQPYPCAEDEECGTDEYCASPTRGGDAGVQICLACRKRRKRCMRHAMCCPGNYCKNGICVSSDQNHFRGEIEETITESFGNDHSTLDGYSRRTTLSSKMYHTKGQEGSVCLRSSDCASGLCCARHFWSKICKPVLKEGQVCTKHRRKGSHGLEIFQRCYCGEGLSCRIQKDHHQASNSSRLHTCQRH
# [20] = system: Inhibin beta A chain (activin A); assay: INHBA (activin A) binders on microarrays, primary screen, biochemical, small-molecule microarray, 635 nm fluorescence scan (AID 1107); settings: small-molecule microarray binding, higher = more signal;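 note: mouse activin A protein probed at 4.33 µg/mL on printed slides; score merges bound-protein fluorescence near 667 nm with spot signal-to-noise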
SMILES,composite z-score [1],z-score [2],z-score [3],z-score [4],composite z-score [5],z-score [6],composite z-score [7],composite z-score [8],composite z-score [9],composite z-score [10],composite z-score [11],composite z-score [12],composite z-score [13],z-score [14],composite z-score [15],composite z-score [16],composite z-score [17],composite z-score [18],composite z-score [19],composite z-score [20]
C=C(CCCC)C(=O)CC[C@@H](OC(=O)c1ccccc1-c1ccccc1C(=O)O)c1ccccc1OCCO,1.23,-0.576 (inactive),-1.19 (inactive),-1.61 (inactive),-0.583,0.306 (inactive),-0.146,1.2,0.48,-0.178,0.776,-0.286,-0.543,2.3 (inactive),1.27,-0.121,-0.215,0.27,0.373,0.959
CC(C)(C)N1CC=CC23O[C@@H]4/C=C\CCCOC(=O)C4[C@H]2C(=O)N(CCCCCO)[C@@H]3C1=O (stereo not given in full),-0.981,-0.143 (inactive),0.0289 (inactive),-0.635 (inactive),0.389,-0.938 (inactive),-0.114,-1.48,-0.457,-0.289,1.58,-0.3,0.149,-0.464 (inactive),-0.943,-0.581,-1.43,-1.63,-0.473,-1.11
C=C(COC)C(=O)CC[C@@H](OC(C)=O)c1ccccc1OCCO,1.34,-1.89 (inactive),-3.27 (inactive),-1.51 (inactive),1.76,0.732 (inactive),-0.117,1.11,0.784,-0.0382,1.29,-0.232,0.313,1.34 (inactive),1.53,-0.0163,-0.0143,0.209,-0.306,1.38
O=C1NC(=O)C2C1C=CC(C(O)c1ccc(B(O)O)cc1)N2Nc1ccc(Cl)cc1Cl (stereo not given),-0.201,1.33 (inactive),-0.229 (inactive),0.715 (inactive),1.71,-0.758 (inactive),0.126,-0.255,0.287,-0.0238,0.46,0.704,0.326,0.379 (inactive),0.0671,-0.0838,-0.174,0.317,-0.414,0.948
COc1ccc(C(=O)Nc2cccc(CN3C(=O)[C@]4(O[C@H](CC(=O)N5Cc6ccccc6C[C@H]5CO)[C@@H]([Si](C)(C)c5ccc(OC)cc5)[C@@H]4C)c4ccccc43)c2)cc1,1.55,0.143 (inactive),1.46 (inactive),1.79 (inactive),0.906,2.31 (inactive),-0.186,1.73,1.1,-0.027,0.895,-0.245,-0.362,-0.865 (inactive),0.946,0.955,1.24,1.42,1.34,1.21
